Source: PubChem BioAssay (NCATS)
Where “and” joins values, the source holds several entries; their conditions need not be identical. Equal entries are not always repeated. Records with an inconclusive call do not appear. Calls of active or inactive are those of the source. Calls come from the whole dose curve; as a rule, active = well fitted curve in the direction sought with a large enough effect; inconclusive = small, poorly fitted or top-dose-only effect, or another doubt; inactive = no such curve, though single readings can be large; an effect the other way counts as inactive or inconclusive.

Assays:
UISO = experiment: qHTS assay to identify novel small-molecules to repurpose for Merkel cell carcinoma treatment (AID 1296009); conditions: MCC and control cell lines, CellTiter-Glo viability, 72 h; series mostly up to 46 µM; note: nearly all actives have a fitted effect of over 60% in size; note: potency is the fitted concentration of half-maximal effect
In short: (§1)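 Cell viability, measured as CellTiter-Glo luminescence, was normalized between DMSO and no-cell wells. The cells had been exposed to 8- or 11-point compound dilutions for 72 hr at 37 degree celsius.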

C33A = experiment: Primary qHTS to identify gynecologic anti-cancer compounds using libraries of approved drugs and bioactive compounds (AID 1345084); conditions: Gynecologic cancer cell panel viability, ATPlite luminescence, 48 h; series mostly up to 57.5 µM; note: nearly all actives have a fitted effect of over 55% in size; note: potency is the fitted concentration of half-maximal effect
In short: (§2)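 Five-point cytotoxicity, 48 h drug exposure at 37 C, 5% CO2, on cells seeded 16 h beforehand. ATP content read by ATPlite luminescence.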

CAOV3 = experiment: as above; conditions: Gynecologic cancer cell panel viability, ATPlite luminescence, 48 h; series mostly up to 57.5 µM
In short: as §2

Es-2 = experiment: as above; conditions: Gynecologic cancer cell panel viability, ATPlite luminescence, 48 h; series mostly up to 57.5 µM
In short: as §2

HeLa = experiment: as above; conditions: Gynecologic cancer cell panel viability, ATPlite luminescence, 48 h; series mostly up to 57.5 µM
In short: as §2

JEG-3 = experiment: as above; conditions: Gynecologic cancer cell panel viability, ATPlite luminescence, 48 h; series mostly up to 57.5 µM
In short: as §2

OV90 = experiment: as above; conditions: Gynecologic cancer cell panel viability, ATPlite luminescence, 48 h; series mostly up to 57.5 µM
In short: as §2

PA-1 = experiment: as above; conditions: Gynecologic cancer cell panel viability, ATPlite luminescence, 48 h; series mostly up to 57.5 µM
In short: as §2

Tov112D = experiment: as above; conditions: Gynecologic cancer cell panel viability, ATPlite luminescence, 48 h; series mostly up to 57.5 µM
In short: as §2

MKL-1 = experiment: qHTS assay to identify novel small-molecules to repurpose for Merkel cell carcinoma treatment (AID 1296009); conditions: MCC and control cell lines, CellTiter-Glo viability, 72 h; series mostly up to 46 µM; note: nearly all actives have a fitted effect of over 60% in size; note: potency is the fitted concentration of half-maximal effect
In short: as §1

MKL-2 = experiment: as above; conditions: MCC and control cell lines, CellTiter-Glo viability, 72 h; series mostly up to 46 µM
In short: as §1

CASKI = experiment: Primary qHTS to identify gynecologic anti-cancer compounds using libraries of approved drugs and bioactive compounds (AID 1345084); conditions: Gynecologic cancer cell panel viability, ATPlite luminescence, 48 h; series mostly up to 57.5 µM; note: nearly all actives have a fitted effect of over 55% in size; note: potency is the fitted concentration of half-maximal effect
In short: as §2

Hek293T = experiment: as above; conditions: Gynecologic cancer cell panel viability, ATPlite luminescence, 48 h, control line for the selectivity index; series mostly up to 57.5 µM
In short: as §2

SKOV3 = experiment: as above; conditions: Gynecologic cancer cell panel viability, ATPlite luminescence, 48 h; series mostly up to 57.5 µM
In short: as §2

Tov-21-G = experiment: as above; conditions: Gynecologic cancer cell panel viability, ATPlite luminescence, 48 h; series mostly up to 57.5 µM
In short: as §2

[1] = Drug repurposing screens with cells derived from glioblastoma tumor samples (AID 1345199); conditions: GBM patient neurospheres viability, ATP luminescence, 48 h; note: nearly all actives have a fitted effect of over 40% in size
In short: (§3)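 Primary testing used CD133+ neurospheres from four GBM patients, seven concentrations, 48 h exposure and ATP-based viability; confirmation added three slower-growing patient lines.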

astro = experiment: as above; conditions: viability, ATP luminescence, 48 h; series mostly up to 45.9 µM
In short: as §3

[2] = at 45.9 µM (top of the series), tumour line B
[3] = at 45.9 µM (top of the series), tumour line D
[4] = at 46 µM (top of the series), tumour line A
[5] = at 46.1 µM (top of the series), tumour line C
% is set by controls: 0 for no effect and ±100 for the full control effect.

COC(=O)Nc1nc2ccc(C(=O)c3cccs3)cc2[nH]1
active: Potency (UISO) 23.5 nM | Potency (C33A) 1000 nM | Potency (Es-2) 282 nM | Potency (HeLa) 158 nM | Potency (JEG-3) 355 nM | Potency (OV90) 7080 nM | Potency (PA-1) 224 nM | Potency (Tov112D) 316 nM
inactive: Potency (CAOV3)

N[C@@H](Cc1c[nH]c2ccc(O)cc12)C(=O)O
inactive: Potency (MKL-1) | Potency (MKL-2) | Potency (C33A) | Potency (CAOV3) | Potency (CASKI) | Potency (Es-2) | Potency (HeLa) | Potency (Hek293T) | Potency (JEG-3) | Potency (PA-1) | Potency (SKOV3) | Potency (Tov-21-G) | Potency (Tov112D) | activity, negative = cell killing [1, 2] -15.2% | activity, negative = cell killing [1, 3] -5.01% | activity, negative = cell killing [1, 4] -33.5% | activity, negative = cell killing [1, 5] -4.77% | Potency (astro)

Cc1cn([C@H]2C[C@H](N=[N+]=[N-])[C@@H](CO)O2)c(=O)[nH]c1=O
inactive: Potency (C33A) | Potency (Es-2) | Potency (HeLa) | Potency (Hek293T) | Potency (JEG-3) | Potency (OV90) | Potency (SKOV3) | Potency (Tov-21-G) | Potency (Tov112D) | activity, negative = cell killing [1, 2] -5.14% and -10.6% | activity, negative = cell killing [1, 3] -11% and -22.6% | activity, negative = cell killing [1, 5] -8.55% and -21.3% | Potency (astro)

CCC1(c2ccccc2)C(=O)NCNC1=O
inactive: Potency (C33A) | Potency (CAOV3) | Potency (CASKI) | Potency (Es-2) | Potency (HeLa) | Potency (Hek293T) | Potency (JEG-3) | Potency (OV90) | Potency (PA-1) | Potency (SKOV3) | Potency (Tov-21-G) | Potency (Tov112D) | activity, negative = cell killing [1, 2] -7.45% | activity, negative = cell killing [1, 3] 9.05% | activity, negative = cell killing [1, 4] -15.2% | activity, negative = cell killing [1, 5] -6.01% | Potency (astro)
